Values joined by “and” are separate entries in the source; they are usually repeats but may differ in a detail not shown here. Identical values can stand only once. Active and inactive are the calls of the source. Unless noted, the rule behind the calls is not given here.
Tests used:
[1] = hESC survival regulators, cell-based (AID 493140); settings: human embryonic stem cell survival screen; stronger effect = higher value;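 note: cells exposed to compounds for four days before counting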
[2] = liver-stage malaria parasite growth inhibition, primary screen, cell-based, HepG2, luciferase luminescence, HepG2 viability (AID 624349; in the data active = parasite load remaining mostly below about 12%, no sharp cut-off; inactive = mostly above about 10%;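 note: 100% = mean of DMSO negative control wells on the same plate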); settings: P. berghei liver stage in HepG2, luciferase luminescence, concentration not given here; parasite load remaining: stronger effect = lower value; viability: measured here: HepG2 viability without parasites
[3] = stimulators of nuclear beta-catenin in C2C12, primary screen, imaging, WNT3A-conditioned medium, mouse C2C12, NPC library (AID 1117326; in the data active = nuclear beta-catenin stimulation mostly above about 4.2%, no sharp cut-off; inactive = mostly below about 10%); settings: stronger effect = higher value
[4] = stimulators of insulin release from INS-1E, primary screen, cell-based, 5 mM glucose, NPC library (AID 1117329;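 active = compound raises insulin release from rat beta cells at 5 mM glucose, no numeric limit stated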); settings: rat INS-1E insulin secretion, at 10 µM, stronger effect = higher value
[5] = growth inhibition of GSK3B-pretreated HCT116 cells – cell-based, CellTiter-Glo, 0.2 to 20 µM (AID 1117336;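 active = compounds lowering colon cancer cell viability after pretreatment blocking the GSK3B kinase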); settings: HCT116 viability after GSK3B inhibitor, at 20 µM, stronger effect = higher value
[6] = inhibition of endothelial tube formation, primary screen, imaging, VEGF stimulated, CD31 staining, tube area, NPC library (AID 1117340;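 active = compound that reduces growth-factor-driven endothelial tube area in a mixed cell culture, no cutoff stated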); settings: VEGF-stimulated ADSC/ECFC co-culture, at 10 µM, stronger effect = higher value
[7] = glucagon-like peptide 1 release enhancers, primary assay, NCI-H716 cell line, NPC library (AID 1117341;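 active = compound raises GLP1 secretion from the human gut endocrine cells, with no numeric limit stated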); settings: NCI-H716 cells, at 10 µM, stronger effect = higher value
[8] = HCT116 colon cancer cell growth inhibition, primary screen, CellTiter-Glo luminescence, NPC library (AID 1117342;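 active = compounds that lower survival of HCT116 colon cancer cells in the luminescence readout, no numeric limit stated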); settings: at 20 µM (top of the series)
[9] = CellTiter-Glo luminescent readout of SW480 viability loss, NPC library primary (AID 1117343;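 active = compounds that lower viability of the colon cancer cells in the luminescence readout, with no numeric limit stated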); settings: CellTiter-Glo luminescence; at 20 µM (top of the series)
[10] = decreased DLD-1 cellular survival, CellTiter-Glo luminescent readout, NPC compound collection, primary HTS (AID 1117346;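 active = compounds that lower survival of DLD-1 colon cancer cells in the luminescence readout, no cutoff given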); settings: DLD-1 viability, CellTiter-Glo luminescence; at 20 µM (top of the series)
[11] = target: 6-phosphogluconate dehydrogenase, decarboxylating (Homo sapiens) (UniProt P52209); experiment: 6PGD enzyme inhibitors, primary screen, biochemical, human, recombinant enzyme, NADPH absorbance (AID 1159550;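 active = at least 20% inhibition of 6-phosphogluconate dehydrogenase activity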); settings: recombinant 6PGD, NADPH absorbance 341 nm; at 10 µM; stronger effect = higher value
[12] = system: Aerobactin synthetase IucA (Klebsiella pneumoniae, hypervirulent); experiment: IucA enzyme inhibition, biochemical, LOPAC library, absorbance readout (AID 1346212); settings: IucA enzyme assay, absorbance (OD) readout; stronger effect = lower value;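 tested at 8 µM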;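 note: 100% = no compound wells and 0% = no enzyme wells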
[13] = sensitizers of A549 cells to miR-34 induction, primary screen, imaging, A549 dox-inducible miR-34, nuclei and caspase counts (AID 1347080;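 active = compounds whose cell count with miR-34 switched on is under 0.7 times the count with it off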); settings: A549 miR-34 inducible, Hoechst nuclei count, 48 h
[14] = survival rescue of mitochondrial mutant cells in low glucose, primary screen, MELAS cybrids, Rieske KO mouse fibroblasts, CellTiter-Glo (AID 1508586;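 active = mean z-score across replicates of 1.96 or higher in either the MELAS or the Rieske mutant cell line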;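 note: z relative to plate mean and SD of compound and empty wells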)
[15] = target: NAD(+) hydrolase SARM1 (Homo sapiens) (UniProt Q6SZW1); experiment: SARM1 TIR NADase inhibitors, cell lysate, NAD-Glo luminescence (AID 1508614;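 active = compound whose remaining NAD level is above about 45 nM, limit read from the data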;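 note: higher remaining NAD means stronger inhibition of SARM1 NADase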); settings: SAM-TIR HEK293T lysate NADase, at 1 µM, stronger effect = higher value
[16] = target: Mitogen-activated protein kinase 7 (Homo sapiens) (UniProt Q13164); experiment: ERK5 transactivation activators in reporter cells, primary screen, cell-based, HTS (AID 1508626;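 active = luciferase signal above three times the same-plate solvent-only control wells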;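 note: luciferase driven by Gal4-ERK5 fusion binding five Gal4 sites before minimal TATA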); settings: HeLa Gal4-ERK5 transactivation, 18 h, at 5 µM, stronger effect = higher value
[17] = viability rescue of complex I mutant cybrids, primary screen, cell-based, galactose medium, ATP luminescence (AID 1645843;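 active = z-score of at least 1.8 in each of two replicates, scored against plate mean and spread of sample wells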;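 note: positive z means more ATP and so rescue of galactose-driven cybrid death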); settings: complex I mutant cybrid cells, 72 h, stronger effect = higher value
[18] = differential killing of epithelial or mesenchymal cells, primary screen, imaging, PC-3E GFP, TEM4-18 mCherry, co-culture (AID 1345086;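 active = compounds killing one labelled cell type while sparing the other, by normalised counts and ratio limits, not self-fluorescent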;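 for all read-outs here: cells exposed to compound for 72 h before imaging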;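 for red/green cell ratio (normalised): normalised mesenchymal count divided by normalised epithelial count so high means epithelial killing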); settings: imaging cell counts, at 1 µM; for red/green cell ratio (normalised): actives lie on both sides
[19] = system: Aerobactin synthetase IucA (Klebsiella pneumoniae hvKP1); experiment: Biochemical IucA enzyme inhibition primary screen of the Spectrum library (AID 1346200); settings: malachite green pyrophosphate, A620, at 8 µM, stronger effect = lower value;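 note: 100% = wells without compound and 0% = wells lacking enzyme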
[20] = measured here: relative caspase fold change +Dox/-Dox
[21] = measured here: total cells with miR-34 induction, stronger effect = lower value
[22] = measured here: total cells without miR-34 induction
[23] = MELAS cybrid survival, CellTiter-Glo 48 h, stronger effect = higher value
[24] = Rieske KO mouse fibroblast survival, CellTiter-Glo 72 h
[25] = measured here: epithelial PC-3E GFP cell survival
[26] = measured here: mesenchymal TEM4-18 mCherry cell survival

Mitogen-activated protein kinase 7 (Homo sapiens), sequence (Q13164 whole entry, looked up, the tested form may be a part): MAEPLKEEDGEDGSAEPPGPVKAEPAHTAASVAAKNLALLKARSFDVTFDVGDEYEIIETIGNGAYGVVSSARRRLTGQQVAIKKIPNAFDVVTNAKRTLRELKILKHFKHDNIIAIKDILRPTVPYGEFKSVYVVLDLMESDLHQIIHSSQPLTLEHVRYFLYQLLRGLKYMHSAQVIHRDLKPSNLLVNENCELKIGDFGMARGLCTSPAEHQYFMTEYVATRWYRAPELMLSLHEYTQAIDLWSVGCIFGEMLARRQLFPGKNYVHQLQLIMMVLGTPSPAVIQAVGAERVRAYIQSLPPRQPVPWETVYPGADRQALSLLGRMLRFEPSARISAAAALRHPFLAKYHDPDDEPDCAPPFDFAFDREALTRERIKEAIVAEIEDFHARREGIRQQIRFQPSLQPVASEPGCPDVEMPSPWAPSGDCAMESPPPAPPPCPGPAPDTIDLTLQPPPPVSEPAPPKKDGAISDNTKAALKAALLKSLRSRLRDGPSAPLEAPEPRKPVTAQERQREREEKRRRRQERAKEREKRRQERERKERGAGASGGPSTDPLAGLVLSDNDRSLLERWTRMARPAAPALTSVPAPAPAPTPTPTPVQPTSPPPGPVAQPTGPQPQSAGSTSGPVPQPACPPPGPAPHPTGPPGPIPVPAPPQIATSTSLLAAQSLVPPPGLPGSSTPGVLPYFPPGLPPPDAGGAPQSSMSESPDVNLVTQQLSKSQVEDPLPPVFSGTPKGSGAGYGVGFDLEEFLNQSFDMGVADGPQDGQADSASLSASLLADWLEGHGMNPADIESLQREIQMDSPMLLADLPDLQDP
NAD(+) hydrolase SARM1 (Homo sapiens), sequence (Q6SZW1 whole entry, looked up, the tested form may be a part): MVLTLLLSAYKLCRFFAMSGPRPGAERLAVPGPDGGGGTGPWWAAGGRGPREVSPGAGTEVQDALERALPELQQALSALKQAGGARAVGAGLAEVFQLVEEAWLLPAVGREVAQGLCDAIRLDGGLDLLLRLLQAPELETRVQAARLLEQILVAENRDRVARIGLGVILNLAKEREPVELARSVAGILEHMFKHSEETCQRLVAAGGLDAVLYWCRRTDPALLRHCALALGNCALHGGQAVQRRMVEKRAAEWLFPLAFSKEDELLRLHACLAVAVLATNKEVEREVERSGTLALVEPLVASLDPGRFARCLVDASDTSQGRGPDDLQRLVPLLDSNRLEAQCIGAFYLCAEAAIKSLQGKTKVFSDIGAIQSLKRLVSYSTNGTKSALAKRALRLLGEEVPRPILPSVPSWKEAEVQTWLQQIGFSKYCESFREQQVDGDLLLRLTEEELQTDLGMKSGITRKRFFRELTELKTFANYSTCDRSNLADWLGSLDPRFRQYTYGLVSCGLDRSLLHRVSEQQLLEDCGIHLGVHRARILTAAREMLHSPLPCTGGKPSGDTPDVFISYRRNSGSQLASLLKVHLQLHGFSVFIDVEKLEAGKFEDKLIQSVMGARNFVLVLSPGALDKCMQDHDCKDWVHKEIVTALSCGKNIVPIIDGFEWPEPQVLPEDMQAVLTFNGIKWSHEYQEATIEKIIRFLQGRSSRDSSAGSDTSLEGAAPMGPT
6-phosphogluconate dehydrogenase, decarboxylating (Homo sapiens), sequence (P52209 whole entry, looked up): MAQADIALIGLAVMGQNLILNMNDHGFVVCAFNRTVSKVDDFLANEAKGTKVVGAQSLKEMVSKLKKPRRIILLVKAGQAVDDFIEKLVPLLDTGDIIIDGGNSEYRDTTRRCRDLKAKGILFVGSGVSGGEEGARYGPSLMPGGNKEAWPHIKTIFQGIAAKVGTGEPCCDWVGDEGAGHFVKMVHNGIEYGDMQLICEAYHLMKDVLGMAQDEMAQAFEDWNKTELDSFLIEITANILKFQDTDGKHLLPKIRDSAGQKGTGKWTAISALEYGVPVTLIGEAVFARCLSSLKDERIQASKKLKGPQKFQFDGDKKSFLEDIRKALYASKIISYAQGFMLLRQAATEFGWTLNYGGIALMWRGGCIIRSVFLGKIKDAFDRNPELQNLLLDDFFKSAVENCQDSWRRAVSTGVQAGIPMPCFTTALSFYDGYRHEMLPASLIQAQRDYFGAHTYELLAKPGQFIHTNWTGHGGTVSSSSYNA

C[C@@H]1O[C@@H](O[C@H]2C[C@@H](O)[C@]3(CO)[C@H]4[C@H](O)C[C@]5(C)[C@@H](C6=CC(=O)OC6)CC[C@]5(O)[C@@H]4CC[C@]3(O)C2)[C@H](O)[C@H](O)[C@H]1O
inactive: survival [1] 1.08 | parasite load remaining [2] -1.77% and 5.6% and -0.23% | nuclear beta-catenin stimulation ([3]; at 10 µM) 0% | insulin secretion stimulation [4] 5.8% | GLP1 secretion stimulation [7] 9.2% | inhibition [11] -10.9% | remaining activity [12] 109% | fold change ([13]; stronger effect = lower value) 0.999 and 0.916 and 0.73 | remaining NAD [15] 10 nM | luciferase signal [16] 16 AU | z-score [17] -1.23 and -2.25
-1.2%: nuclear beta-catenin stimulation ([3]; stimulation, at 2 µM)
345 and 529 and 320: cell count [13, 21]
active: viability decrease [5] 84.8% | tube area decrease [6] 112% | inhibition of viability [8] 56.6% | viability decrease (inhibition) [9] 61% | viability decrease (inhibition) [10] 77.4% | z-score [14, 23] 2.21
0.275 and 1.45 and 1.97: fold change [13, 20]
346 and 578 and 438: cell count [13, 22]
-0.329: z-score [14, 24]
38.8% and 25.7% and 34%: viability [2]

C[C@H]1O[C@@H](O[C@H]2[C@@H](O)C[C@H](O[C@H]3[C@@H](O)C[C@H](O[C@H]4CC[C@@]5(C)[C@H](CC[C@@H]6[C@@H]5CC[C@]5(C)[C@@H](C7=CC(=O)OC7)CC[C@]65O)C4)O[C@@H]3C)O[C@@H]2C)C[C@H](O)[C@@H]1O
1.9%: nuclear beta-catenin stimulation ([3]; stimulation, at 2 µM)
inactive: nuclear beta-catenin stimulation ([3]; at 10 µM) 1.3% | insulin secretion stimulation [4] 0.25% | GLP1 secretion stimulation [7] 11.6% | inhibition [11] -0.54% | remaining NAD [15] 10 nM | luciferase signal [16] 24 AU
active: viability decrease [5] 84.5% | tube area decrease [6] 112% | inhibition of viability [8] 61.8% | viability decrease (inhibition) [9] 75.8% | viability decrease (inhibition) [10] 84.5%

CC(=O)Nc1cc([As](=O)(O)O)ccc1O
12300: cell count [13, 22]
66.8% and 91.1%: viability [2]
inactive: parasite load remaining [2] 96.4% and 52.6% | nuclear beta-catenin stimulation ([3]; at 10 µM) 4.8% | insulin secretion stimulation [4] -0.2% | viability decrease [5] -42.6% | tube area decrease [6] -21.2% | GLP1 secretion stimulation [7] -0.8% | inhibition of viability [8] -7.73% | viability decrease (inhibition) [9] 16.9% | viability decrease (inhibition) [10] -3.7% | inhibition [11] 17.7% | red/green cell ratio (normalised) [18] 0.8 | activity remaining [19] 107% | fold change ([13]; stronger effect = lower value) 0.975 | remaining NAD [15] 10 nM | luciferase signal [16] 52 AU
12000: cell count [13, 21]
0.94: normalised cell number [18, 26]
0.2%: nuclear beta-catenin stimulation ([3]; stimulation, at 2 µM)
1.16: normalised cell number [18, 25]
2.55: fold change [13, 20]

NC(=O)CN1CCCC1=O
0.91: normalised cell number [18, 25]
1.2%: nuclear beta-catenin stimulation ([3]; stimulation, at 2 µM)
-2.44 and 0.0138: z-score [14, 24]
0.95: normalised cell number [18, 26]
inactive: survival [1] 17.8 | nuclear beta-catenin stimulation ([3]; at 10 µM) -0.1% | insulin secretion stimulation [4] 0.2% | viability decrease [5] -6.65% | tube area decrease [6] -16.1% | GLP1 secretion stimulation [7] 1.9% | inhibition of viability [8] -10.5% | viability decrease (inhibition) [9] 10% | viability decrease (inhibition) [10] 0.05% | inhibition [11] -18.4% | red/green cell ratio (normalised) [18] 1.04 | activity remaining [19] 112% | remaining activity [12] 110% | z-score [14, 23] 0.856 and 0.336 | remaining NAD [15] 10 nM | luciferase signal [16] 44 AU | z-score [17] 0.785
